Structures can show the parent of a compound that is named as a salt.
The compounds below were run on Clostridium sporogenes DSM 1664 (assay: growth (OD595) fold change vs plate DMSO controls (fold change (ratio)); higher = more growth). Conditions: 20 µM; incubation time: 27 h, anaerobic, 37 °C.
Method in brief: (§1)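 The reported measure is growth: the fold change against the median of DMSO controls on the plate. Absorbance at 595 nm from anaerobic 96-well mGAM cultures grown for 27 h at 37 °C was blank-subtracted, corrected for background with 20 µM compound solutions in water, and converted to OD with a calibration factor of 5. Fold changes above 1.5 appear as NA, and values are the mean of 2 biological replicates.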
In the case of `CS(=O)(=O)NC(=O)c1cc(Oc2ccc(C(F)(F)F)cc2Cl)ccc1[N+](=O)[O-]`, the growth is reported as 0.96.
`C#C[C@]1(O)C=C[C@H]2[C@@H]3CCC4=CC(=O)CC[C@@H]4[C@H]3CC[C@@]21CC` [Gestodene] gave a growth of 1.16.
For `ClC1C(Cl)C(Cl)C(Cl)C(Cl)C1Cl` (centres undefined), the growth was 1.06.
In the case of `CCOC(=O)OC1=C(c2cc(C)ccc2C)C(=O)N[C@]12CC[C@@H](OC)CC2`, the growth is reported as 0.93.
Compound `N#Cc1cc(Br)c(O)c(Br)c1` has a growth of 0.976.
`O=C(CCCN1CCC2(CC1)C(=O)NCN2c1ccccc1)c1ccc(F)cc1` [Spiperone] showed a growth of 0.864.
Work on `CNC(=O)Oc1cccc(/N=C/N(C)C)c1` yielded a growth of 0.913.
`CN(C)C(CSS(=O)(=O)O)CSS(=O)(=O)O` showed a growth of 1.11.
Work on `CN1[C@@H]2C[C@@H](OC(=O)[C@H](CO)c3ccccc3)C[C@H]1[C@@H]1O[C@@H]12` [Scopolamine hydrochloride] yielded a growth of 1.07.
`COP(=S)(OC)Oc1nc(Cl)c(Cl)cc1Cl` showed a growth of 1.02.
`C#CCN(C)[C@H](C)Cc1ccccc1` [Selegiline hydrochloride] was tested, and the growth was 0.986.
`C[N+]1(C)CCCC(OC(=O)C(O)(c2ccccc2)c2ccccc2)C1` (centres undefined) [Mepenzolate bromide] was tested, and the growth was 0.917.
In the case of `CCNc1nc(Cl)nc(NC(C)C)n1`, the growth is reported as 1.02.
`CCc1cc(C)cc(CC)c1-c1c(OC(=O)C(C)(C)C)n2n(c1=O)CCOCC2` showed a growth of 0.933.
`COP(=O)(NC(C)=O)SC` (centres undefined) gave a growth of 1.04.
`CC[C@H]1CCC[C@H](O[C@H]2CC[C@H](N(C)C)[C@@H](C)O2)[C@@H](C)C(=O)C2=C[C@@H]3[C@@H](C=C(C)[C@@H]4C[C@@H](O[C@@H]5O[C@@H](C)[C@H](OC)[C@@H](OC)[C@H]5OC)C[C@@H]34)[C@@H]2CC(=O)O1.CC[C@H]1CCC[C@H](O[C@H]2CC[C@H](N(C)C)[C@@H](C)O2)[C@@H](C)C(=O)C2=C[C@H]3[C@@H]4C[C@H](O[C@@H]5O[C@@H](C)[C@H](OC)[C@@H](OC)[C@H]5OC)C[C@H]4C=C[C@H]3C2CC(=O)O1` showed a growth of 1.03.
With `C[C@@H]1C[C@@H]([C@H](O)CC2CC(=O)NC(=O)C2)C(=O)[C@@H](C)C1` [Cycloheximide] the growth was 1.17.
For `c1ccc2c(c1)cc1ccc3cccc4ccc2c1c34` [Benzo[a]pyrene], the growth was 0.972.
`N#Cc1sc2c(=O)c3ccccc3c(=O)c=2sc1C#N` gave a growth of 1.14.
With `Cc1cccc2sc3nncn3c12` the growth was 0.977.
Compound `CCC1(C)CC(=O)NC(=O)C1` [Bemegride] has a growth of 1.08.
`CCOP(=S)(OCC)Oc1cc(C)nc(C(C)C)n1` was tested, and the growth was 0.996.
Work on `CN1CCN(C(=O)OC2c3nccnc3C(=O)N2c2ccc(Cl)cn2)CC1` (centres undefined) [Zopiclone] yielded a growth of 1.13.
`CO[C@]12C[C@@H](COC(=O)c3cncc(Br)c3)CN(C)[C@@H]1Cc1cn(C)c3cccc2c13` [Nicergoline] was tested, and the growth was 0.937.
`CCOP(=S)(OCC)Oc1nc(Cl)c(Cl)cc1Cl` showed a growth of 1.13.
Compound `C[N+](C)(C)CCCCCCCCCC[N+](C)(C)C` [Decamethonium bromide] has a growth of 0.947.
`C[C@]12COC(=O)C[C@@H]1CC[C@@H]1[C@@H]2CC[C@@]2(C)[C@H]1CC[C@]2(C)O` [Oxandrolone] was tested, and the growth was 0.947.
`OC(Cc1ccccc1Cl)(Cn1nc[nH]c1=S)C1(Cl)CC1` (centres undefined) was tested, and the growth was 0.971.
`NCC1(CC(=O)O)CCCCC1` [Gabapentin] showed a growth of 1.14.
`CC(C)C[C@H]1C(=O)N2CCC[C@H]2[C@]2(O)O[C@](NC(=O)[C@@H]3C=C4c5cccc6[nH]c(Br)c(c56)C[C@H]4N(C)C3)(C(C)C)C(=O)N12` [Bromocryptine mesylate] gave a growth of 1.19.
Compound `NCC(O)c1ccc(O)cc1` (centres undefined) [Octopamine hydrochloride] has a growth of 0.798.
In the case of `NCC(CC(=O)O)c1ccc(Cl)cc1` (centres undefined) [Baclofen], the growth is reported as 1.11.
`CC1(C)C(C=C(Cl)Cl)C1C(=O)OC(C#N)c1cccc(Oc2ccccc2)c1` (mixture of isomers) was tested, and the growth was 1.13.
Compound `C#CCN1C(=O)COc2cc(F)c(N3C(=O)C4=C(CCCC4)C3=O)cc21` has a growth of 0.947.
Compound `CN1COCN(Cc2cnc(Cl)s2)/C1=N\[N+](=O)[O-]` has a growth of 0.973.
In the case of `CCNC1(c2cccs2)CCCCC1=O` (centres undefined) [Tiletamine hydrochloride], the growth is reported as 1.04.
Compound `Cc1cc(C(C#N)c2ccc(Cl)cc2)c(Cl)cc1NC(=O)c1cc(I)cc(I)c1O` (centres undefined) has a growth of 0.

Each compound was assayed on Escherichia coli IAI1 in the same assay as above. Conditions: 20 µM; incubation time: 27 h, anaerobic, 37 °C.
Method in brief: as §1
Work on `CS(=O)(=O)NC(=O)c1cc(Oc2ccc(C(F)(F)F)cc2Cl)ccc1[N+](=O)[O-]` yielded a growth of 0.996.
In the case of `C#C[C@]1(O)C=C[C@H]2[C@@H]3CCC4=CC(=O)CC[C@@H]4[C@H]3CC[C@@]21CC` [Gestodene], the growth is reported as 1.02.
In the case of `ClC1C(Cl)C(Cl)C(Cl)C(Cl)C1Cl` (centres undefined), the growth is reported as 1.
`CCOC(=O)OC1=C(c2cc(C)ccc2C)C(=O)N[C@]12CC[C@@H](OC)CC2` was tested, and the growth was 1.02.
Compound `N#Cc1cc(Br)c(O)c(Br)c1` has a growth of 0.821.
`O=C(CCCN1CCC2(CC1)C(=O)NCN2c1ccccc1)c1ccc(F)cc1` [Spiperone] showed a growth of 0.96.
Compound `CNC(=O)Oc1cccc(/N=C/N(C)C)c1` has a growth of 0.992.
Compound `CN(C)C(CSS(=O)(=O)O)CSS(=O)(=O)O` has a growth of 0.998.
`CN1[C@@H]2C[C@@H](OC(=O)[C@H](CO)c3ccccc3)C[C@H]1[C@@H]1O[C@@H]12` [Scopolamine hydrochloride] showed a growth of 1.01.
`COP(=S)(OC)Oc1nc(Cl)c(Cl)cc1Cl` showed a growth of 0.989.
With `C#CCN(C)[C@H](C)Cc1ccccc1` [Selegiline hydrochloride] the growth was 1.05.
`C[N+]1(C)CCCC(OC(=O)C(O)(c2ccccc2)c2ccccc2)C1` (centres undefined) [Mepenzolate bromide] gave a growth of 0.957.
For `CCNc1nc(Cl)nc(NC(C)C)n1`, the growth was 1.02.
Work on `CCc1cc(C)cc(CC)c1-c1c(OC(=O)C(C)(C)C)n2n(c1=O)CCOCC2` yielded a growth of 1.05.
`COP(=O)(NC(C)=O)SC` (centres undefined) gave a growth of 0.98.
`CC[C@H]1CCC[C@H](O[C@H]2CC[C@H](N(C)C)[C@@H](C)O2)[C@@H](C)C(=O)C2=C[C@@H]3[C@@H](C=C(C)[C@@H]4C[C@@H](O[C@@H]5O[C@@H](C)[C@H](OC)[C@@H](OC)[C@H]5OC)C[C@@H]34)[C@@H]2CC(=O)O1.CC[C@H]1CCC[C@H](O[C@H]2CC[C@H](N(C)C)[C@@H](C)O2)[C@@H](C)C(=O)C2=C[C@H]3[C@@H]4C[C@H](O[C@@H]5O[C@@H](C)[C@H](OC)[C@@H](OC)[C@H]5OC)C[C@H]4C=C[C@H]3C2CC(=O)O1` was tested, and the growth was 0.983.
Compound `C[C@@H]1C[C@@H]([C@H](O)CC2CC(=O)NC(=O)C2)C(=O)[C@@H](C)C1` [Cycloheximide] has a growth of 0.978.
Compound `c1ccc2c(c1)cc1ccc3cccc4ccc2c1c34` [Benzo[a]pyrene] has a growth of 1.03.
For `N#Cc1sc2c(=O)c3ccccc3c(=O)c=2sc1C#N`, the growth was 1.02.
With `Cc1cccc2sc3nncn3c12` the growth was 1.
`CCC1(C)CC(=O)NC(=O)C1` [Bemegride] gave a growth of 1.06.
For `CCOP(=S)(OCC)Oc1cc(C)nc(C(C)C)n1`, the growth was 1.01.
In the case of `CN1CCN(C(=O)OC2c3nccnc3C(=O)N2c2ccc(Cl)cn2)CC1` (centres undefined) [Zopiclone], the growth is reported as 0.987.
For `CO[C@]12C[C@@H](COC(=O)c3cncc(Br)c3)CN(C)[C@@H]1Cc1cn(C)c3cccc2c13` [Nicergoline], the growth was 1.
`CCOP(=S)(OCC)Oc1nc(Cl)c(Cl)cc1Cl` gave a growth of 0.998.
For `C[N+](C)(C)CCCCCCCCCC[N+](C)(C)C` [Decamethonium bromide], the growth was 0.999.
`C[C@]12COC(=O)C[C@@H]1CC[C@@H]1[C@@H]2CC[C@@]2(C)[C@H]1CC[C@]2(C)O` [Oxandrolone] showed a growth of 0.993.
For `OC(Cc1ccccc1Cl)(Cn1nc[nH]c1=S)C1(Cl)CC1` (centres undefined), the growth was 1.12.
`NCC1(CC(=O)O)CCCCC1` [Gabapentin] gave a growth of 1.15.
Work on `CC(C)C[C@H]1C(=O)N2CCC[C@H]2[C@]2(O)O[C@](NC(=O)[C@@H]3C=C4c5cccc6[nH]c(Br)c(c56)C[C@H]4N(C)C3)(C(C)C)C(=O)N12` [Bromocryptine mesylate] yielded a growth of 1.05.
Compound `NCC(O)c1ccc(O)cc1` (centres undefined) [Octopamine hydrochloride] has a growth of 1.03.
In the case of `NCC(CC(=O)O)c1ccc(Cl)cc1` (centres undefined) [Baclofen], the growth is reported as 1.17.
Work on `CC1(C)C(C=C(Cl)Cl)C1C(=O)OC(C#N)c1cccc(Oc2ccccc2)c1` (mixture of isomers) yielded a growth of 1.01.
For `C#CCN1C(=O)COc2cc(F)c(N3C(=O)C4=C(CCCC4)C3=O)cc21`, the growth was 0.989.
`CN1COCN(Cc2cnc(Cl)s2)/C1=N\[N+](=O)[O-]` was tested, and the growth was 1.02.
Work on `CCNC1(c2cccs2)CCCCC1=O` (centres undefined) [Tiletamine hydrochloride] yielded a growth of 1.
`Cc1cc(C(C#N)c2ccc(Cl)cc2)c(Cl)cc1NC(=O)c1cc(I)cc(I)c1O` (centres undefined) was tested, and the growth was 0.947.

Source: the supplement of paper PMC12494721
